Results on 14 molecules are retold here after PubChem BioAssay.

The source made the active and inactive calls.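 The calls were made as follows, unless noted: active = fluorescence slope higher than the sample average by over 3 SD (cut at about -0.22 in these data, passing the limit was not always enough); inactive = the rest.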

Experiment [1] is described as follows: inhibitors of TNFa-induced NFkB p65 translocation, primary screen, imaging, HUVEC, MLSMR starter and 10KST1 sets (AID 438;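 active = inhibition above 20% together with a positive visual image hit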;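 also: compound added about 3h40 before a 20 min TNFalpha stimulation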;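 as to inhibition: signal is the nuclear over cytoplasmic p65 intensity ratio per well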). The conditions noted are these: HUVEC TNFa-induced p65 nuclear translocation; cell count: measured here: nuclei count (cytotoxicity indicator), at 2.08 µM; inhibition: at 2 µM, stronger effect = higher value, 0% TNFa-plus-vehicle, 100% no-TNFa wells.

Experiment [2] can be described thus: inhibitors of mutant huntingtin aggregation, primary screen, imaging, exon1htt(103Q)mCFP cells, high-content imaging (AID 483;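 active = visual image review flags a hit and inhibition of aggregation exceeds 20%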;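 also: compound exposure lasted 3 days before fixation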;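 as to nuclei count: percent of the per-plate median nuclei count of sample wells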). The conditions noted are these: exon1htt(103Q)mCFP cell line, aggregate imaging, at 2 µM; inhibition of aggregation: stronger effect = higher value; nuclei count: measured here: cell count, toxicity.
Experiment [3] is described as follows: inhibitors of E-selectin induction by TNFa, primary screen, imaging, HUVEC, immunofluorescence, MLSMR starter and 10KST1 sets (AID 487;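 active = visually confirmed hit in the image check and inhibition above 20%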;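 as to inhibition: signal is fraction of cell area covered by stained E-selectin grains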;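 as to nuclei count: 100% = median nuclei count of all wells on the same plate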). As to conditions: HUVEC TNFalpha-induced E-selectin immunofluorescence imaging, at 2 µM; inhibition: stronger effect = higher value; nuclei count: measured here: cell number, toxicity.
Experiment [4] addresses Voltage-gated potassium channel subunit beta-2 (Rattus norvegicus) (UniProt P62483). The experiment is described as follows: KvBeta enzyme negative modulators, primary screen, biochemical, NADPH fluorescence (AID 622).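 Also: slope of raw intensity against log time taken from 70 to 1610 s.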 The conditions noted are these: recombinant KvBeta, 4-cyanobenzaldehyde reduction, at 10 µM, stronger effect = higher value.
For experiment [5] the target is unchanged. The experiment is described as follows: KvBeta positive modulators, primary screen, biochemical, NADPH fluorescence (AID 623;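 active = NADPH fluorescence slope more negative than the mean of all samples by about 3 SD, 99.7% confidence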;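 also: fluorescence intensity change per second fitted from 20 to 320 s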). As to conditions: Recombinant KvBeta, NADPH fluorescence decrease slope, 10 min; at 10 µM; stronger effect = lower value.
For experiment [6], the target named is Alpha-2C adrenergic receptor (Homo sapiens) (UniProt P18825). The experiment is described as follows: modulators of alpha2C/GIRK thallium flux, primary screen, cell-based, HEK293 alpha2C/GIRK1/2 (AID 624;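 active = fluorescence slope after compound addition differing from the mean of all screened samples at 99.7% confidence, in either direction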;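 also: slope of fluorescence ratio to pre-addition baseline per second over 15 to 24 s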). As to conditions: thallium flux BTC fluorescence, at 10 µM, actives lie on both sides.
Alpha-2C adrenergic receptor (Homo sapiens), sequence (P18825 whole entry, looked up): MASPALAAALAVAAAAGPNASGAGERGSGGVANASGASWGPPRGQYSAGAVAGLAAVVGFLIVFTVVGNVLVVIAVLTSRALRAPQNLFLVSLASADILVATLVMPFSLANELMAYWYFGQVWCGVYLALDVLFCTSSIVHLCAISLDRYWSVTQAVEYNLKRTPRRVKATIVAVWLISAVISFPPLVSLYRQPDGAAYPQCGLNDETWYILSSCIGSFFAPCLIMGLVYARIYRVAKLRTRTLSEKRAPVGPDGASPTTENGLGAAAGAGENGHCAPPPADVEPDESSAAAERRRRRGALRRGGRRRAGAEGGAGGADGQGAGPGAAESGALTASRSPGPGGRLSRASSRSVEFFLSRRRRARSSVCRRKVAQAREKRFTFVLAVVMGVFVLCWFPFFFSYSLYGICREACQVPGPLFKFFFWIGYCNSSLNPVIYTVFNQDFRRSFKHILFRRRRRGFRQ
Experiment [7] in a line: inhibitors of Sendai virus-induced IRF3 signaling, primary screen, TLR/RLR signaling modifier project, cell-based, Sendai virus stimulus, luciferase, 10K MLSCN set (AID 602276;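 active = inhibition at or above 50% at 10 µM; inactive = inhibition below 50%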;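 also: firefly luciferase from ISG56 promoter only with Renilla not read in this screen; 0% = Sendai virus plus DMSO and 100% = medium plus DMSO without virus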). The conditions noted are these: HEK293 RL24 IRF3 luciferase reporter, at 10 µM, stronger effect = higher value. On the technique in general: In a reporter assay the amount or activity of a reporter protein is the signal.

The nature of experiment [8]: inhibitors of poly I:C-induced TLR3 signaling, primary screen, cell-based, poly I:C stimulus, luciferase, 10K MLSCN set (AID 602277;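 active = inhibition of the reporter signal at or above 50%; inactive = inhibition below 50%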). The conditions noted are these: HEK293-TLR3 RL24 IRF3 luciferase reporter, at 10 µM, stronger effect = higher value.

Voltage-gated potassium channel subunit beta-2 (Rattus norvegicus), sequence (P62483 whole entry, looked up): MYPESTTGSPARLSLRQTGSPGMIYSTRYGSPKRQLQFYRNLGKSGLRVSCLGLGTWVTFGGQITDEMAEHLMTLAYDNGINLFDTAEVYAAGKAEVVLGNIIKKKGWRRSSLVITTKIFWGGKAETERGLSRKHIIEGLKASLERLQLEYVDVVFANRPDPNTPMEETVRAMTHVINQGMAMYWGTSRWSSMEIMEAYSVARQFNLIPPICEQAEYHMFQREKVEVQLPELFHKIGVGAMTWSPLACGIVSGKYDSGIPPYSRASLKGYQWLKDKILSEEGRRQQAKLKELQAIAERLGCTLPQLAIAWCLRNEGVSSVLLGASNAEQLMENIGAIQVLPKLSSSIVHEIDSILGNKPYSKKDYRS

As usually defined, the inhibition is the relative decrease from the control value, in per cent. On to `COc1ccc(/C=N/n2cc(-c3ccc(OC)cc3)nc2N)cc1`, for which the cell count in experiment [1] was determined as 351. Further, the inhibition is 10.9% (inactive) in experiment [1], 6.3% (inactive) in experiment [3], 8.24% (inactive) in experiment [7] and 2.92% (inactive) in experiment [8]. For the same molecule, the inhibition of aggregation in experiment [2] was 2.2% (inactive). Further, the values for the nuclei count in experiment [2] and in experiment [3] were 107% and 117%, respectively. Moreover, the fluorescence slope in experiment [4] was -0.246 (inactive). In addition, the NADPH fluorescence slope in experiment [5] was 1.1e-05 (inactive). Further, the slope in experiment [6] is 0.00586 (inactive).
Turning to `O=C(CN1CCN(Cc2ccc(F)cc2Cl)C1=O)NCCCN1CCOCC1`, the cell count in experiment [1] was 477. Moreover, the inhibition in experiment [1] was 7% (inactive); in experiment [3], -63.8% (inactive); in experiment [7], 0.912% (inactive); in experiment [8] it was 36.5% (inactive). In experiment [2], the inhibition of aggregation was -27.6% (inactive). The nuclei count in experiment [2] worked out at 65.3%; in experiment [3] it was 99.9%. Moreover, in experiment [4], the fluorescence slope was -0.523 (inactive). Further, the NADPH fluorescence slope in experiment [5] was -3.8e-05 (inactive). Moreover, the slope in experiment [6] was 0.00757 (inactive).
For the molecule `Cc1ccccc1N(C)S(=O)(=O)c1ccc2[nH]cc(C(=O)NCC3CCCO3)c(=O)c2c1` (centres undefined), the cell count in experiment [1] worked out at 523. For the same molecule, the inhibition in experiment [1] was -20.4% (inactive); in experiment [3], -52.3% (inactive); in experiment [7], -1.58% (inactive); in experiment [8], 14.4% (inactive). Also, in experiment [2], the inhibition of aggregation was 17.8% (inactive). The nuclei count in experiment [2] was found to be 55%; in experiment [3] it was 104%. For the same molecule, in experiment [4], the fluorescence slope is -0.404 (inactive). In experiment [5], the NADPH fluorescence slope is -4.2e-05 (inactive). For the same molecule, the slope in experiment [6] was 0.00343 (inactive).
Regarding `Cc1cc(Oc2ccc(Cl)cc2)nc(-c2ccccc2O)n1`, in experiment [1], the cell count is 612. Moreover, the inhibition in experiment [1] is 11.3% (inactive); in experiment [3], -13.1% (inactive); in experiment [7], 3.04% (inactive); in experiment [8] it was -8.94% (inactive). Also, in experiment [2], the inhibition of aggregation is 4.5% (inactive). The nuclei count turned out to be 73.2% in experiment [2] and 101% in experiment [3]. Besides, the fluorescence slope in experiment [4] is -0.517 (inactive). The NADPH fluorescence slope in experiment [5] was 3.7e-05 (inactive). The slope in experiment [6] is 0.00665 (inactive).
On to `CC(C)C(c1nnnn1CC1CCCO1)N1CCN(Cc2ccc3c(c2)OCO3)CC1` (centres undefined), for which, in experiment [1], the cell count was found to be 357. Besides, the inhibition in experiment [1] is 4.8% (inactive); in experiment [3], -55.1% (inactive); in experiment [7], 9.72% (inactive); in experiment [8], 12.5% (inactive). The inhibition of aggregation in experiment [2] was -10.8% (inactive). Moreover, the nuclei count in experiment [2] is 113%; in experiment [3] it was 110%. In addition, the fluorescence slope in experiment [4] was -0.521 (inactive). In addition, the NADPH fluorescence slope in experiment [5] was -5.8e-05 (inactive). Also, the slope in experiment [6] is 0.00548 (inactive).
`Cc1ccccc1NC(=O)C1CC(=O)N(c2ccccc2F)C1` (centres undefined): the cell count in experiment [1] stood at 238. The inhibition in experiment [1] was -0.6% (inactive); in experiment [3], -56.9% (inactive); in experiment [7] it was 0.893% (inactive); in experiment [8], 28.8% (inactive). Also, in experiment [2], the inhibition of aggregation was 30.3% (inactive). Besides, the nuclei count in experiment [2] stood at 77%; in experiment [3], 97.7%. The fluorescence slope in experiment [4] is -0.462 (inactive). Besides, the NADPH fluorescence slope in experiment [5] is -3.8e-05 (inactive). Moreover, the slope in experiment [6] was 0.00686 (inactive).
As for `COc1ccc(C)cc1NC(=O)C1CCN(S(=O)(=O)c2cccc3cccnc23)CC1`, in experiment [1], the cell count turned out to be 539. Further, the inhibition was -6.5% (inactive) in experiment [1], -6.8% (inactive) in experiment [3], 14.3% (inactive) in experiment [7] and 30.4% (inactive) in experiment [8]. Moreover, the inhibition of aggregation in experiment [2] was 13.2% (inactive). The nuclei count in experiment [2] came out at 76.6%; in experiment [3] it was 106%. In addition, the fluorescence slope in experiment [4] was -0.535 (inactive). Further, the NADPH fluorescence slope in experiment [5] is -4.1e-05 (inactive). Besides, the slope in experiment [6] is 0.00559 (inactive).
Consider `CCCOc1ccccc1C1CC(=O)Nc2cc3c(cc21)OCCO3` (centres undefined), for which, in experiment [1], the cell count is 647. Besides, the inhibition in experiment [1] was 4.9% (inactive); in experiment [3], 29.7% (inactive); in experiment [7], -3.13% (inactive); in experiment [8] it was 78% (active). Moreover, the inhibition of aggregation in experiment [2] was 6.6% (inactive). The values for the nuclei count in experiment [2] and in experiment [3] were 39.3% and 97.2%, respectively. For the same molecule, the fluorescence slope in experiment [4] is -0.628 (inactive). Also, the NADPH fluorescence slope in experiment [5] was -2e-05 (inactive). Further, the slope in experiment [6] was 0.00236 (inactive).
Consider `COc1cccc(-c2nnc(SCC(N)=O)n2-c2ccc(Cl)cc2)c1`, for which the cell count in experiment [1] amounted to 327. The inhibition in experiment [1] is -6.5% (inactive); in experiment [3] it was -60.5% (inactive); in experiment [7], 8.3% (inactive); in experiment [8] it was 13.1% (inactive). Besides, the inhibition of aggregation in experiment [2] was -11.9% (inactive). Further, the nuclei count is 107% in experiment [2] and 94.5% in experiment [3]. For the same molecule, the fluorescence slope in experiment [4] is -0.495 (inactive). For the same molecule, the NADPH fluorescence slope in experiment [5] is -0.000142 (inactive). The slope in experiment [6] is 0.00431 (inactive).
Consider `COCCNC(=O)C(c1ccc(C)o1)N(Cc1ccc(OC)cc1)C(=O)Cn1nnc2ccccc21` (centres undefined), for which, in experiment [1], the cell count is 249. The inhibition was 7% (inactive) in experiment [1], 25.3% (inactive) in experiment [3], 10.1% (inactive) in experiment [7] and 6.31% (inactive) in experiment [8]. Moreover, the inhibition of aggregation in experiment [2] was -3.6% (inactive). Besides, the values for the nuclei count in experiment [2] and in experiment [3] were 93.1% and 82.9%, respectively. Further, the fluorescence slope in experiment [4] was -0.648 (inactive). The NADPH fluorescence slope in experiment [5] is -1.9e-05 (inactive). The slope in experiment [6] is 0.00364 (inactive).
Turning to `Cc1nn(-c2ccc(F)cc2)c2sc(C(=O)O)cc12`, the cell count in experiment [1] turned out to be 354. For the same molecule, the inhibition in experiment [1] is 4.7% (inactive); in experiment [3], -87.2% (inactive); in experiment [7] it was 13.2% (inactive); in experiment [8], 24% (inactive). Besides, in experiment [2], the inhibition of aggregation is 3.7% (inactive). Further, the nuclei count in experiment [2] was found to be 86.9%; in experiment [3], 117%. Also, in experiment [4], the fluorescence slope was -0.447 (inactive). Moreover, in experiment [5], the NADPH fluorescence slope is -0.00011 (inactive). Also, the slope in experiment [6] was 0.00627 (inactive).
In the case of `O=C(CCSc1nc(-c2ccco2)cc(C(F)(F)F)n1)Nc1ccc2c(c1)OCO2`, in experiment [1], the cell count stood at 429. The inhibition in experiment [1] is 1.8% (inactive); in experiment [3], -52.9% (inactive); in experiment [7] it was -4.65% (inactive); in experiment [8], -14.1% (inactive). In addition, the inhibition of aggregation in experiment [2] is 30.3% (inactive). Besides, the nuclei count was 95.1% in experiment [2] and 161% in experiment [3]. Further, the fluorescence slope in experiment [4] is -0.386 (inactive). Further, the NADPH fluorescence slope in experiment [5] was 2.5e-05 (inactive). For the same molecule, in experiment [6], the slope is 0.00312 (inactive).
In the case of `CCn1cc(C(=O)NCC2CCCO2)c(=O)c2cc(S(=O)(=O)N(C)C3CCCCC3)ccc21` (centres undefined), in experiment [1], the cell count came out at 528. Besides, the inhibition in experiment [1] is 3.7% (inactive); in experiment [3], -60.9% (inactive); in experiment [7], 16.7% (inactive); in experiment [8], 33.2% (inactive). Also, in experiment [2], the inhibition of aggregation was -8.9% (inactive). Besides, the nuclei count in experiment [2] worked out at 99.3%; in experiment [3] it was 97.9%. Further, the fluorescence slope in experiment [4] is -0.629 (inactive). The NADPH fluorescence slope in experiment [5] is -3.4e-05 (inactive). The slope in experiment [6] was 0.00653 (inactive).
Take `CC(CN1CCCCC1)OC(=O)c1ccc(Cl)cc1Cl` (centres undefined): in experiment [1], the cell count turned out to be 585. In addition, the inhibition in experiment [1] is 10.3% (inactive); in experiment [3], 9.3% (inactive); in experiment [7], -18.5% (inactive); in experiment [8], -15.9% (inactive). The inhibition of aggregation in experiment [2] was -8.8% (inactive). Further, the nuclei count in experiment [2] was determined as 87.8%; in experiment [3], 105%. The fluorescence slope in experiment [4] was -0.438 (inactive). For the same molecule, the NADPH fluorescence slope in experiment [5] was 1.5e-06 (inactive). Also, the slope in experiment [6] was 0.00424 (inactive).
